Results on 18 compounds are retold here after the supplement of paper PMC13380429.

This test has as its system Vero E6 infected with SARS-CoV-2. Put plainly: inhibition of SARS-CoV-2 cytopathic effect; higher = more antiviral protection, active = above 15. As to conditions: 48 h.

Unmarked numbers belong to inactive results.

Turning to `CC(C)C[C@@H](C(=O)N[C@H](C(=O)OC1CCCC1)c1ccccc1)[C@H](O)C(=O)NO` [tosedostat], the “inhibition of SARS-CoV-2 cytopathic effect” value (“inhibition” below) was 3.34% (1 nM); 6.05% (8.33 nM); -1.49% (100 nM); 3.93% (833.33 nM); 4.94% (10000 nM).
Turning to `Nc1ccn([C@H]2CC[C@@H](CO)O2)c(=O)n1` [zalcitabine], the “inhibition” value is, setting by setting: (1 nM) -0.47%; (8.33 nM) -1.89%; (100 nM) -4.07%; (833.33 nM) -2.84%; (10000 nM) -0.03%.
For `CN1CCc2cc(Cl)c(O)cc2[C@@H](c2ccccc2)C1`, in that order: 10.5%, 6.47%, 7.29%, 2.11% and -0.78%.
For `C[C@]12CCC(=O)C=C1C=C[C@@H]1[C@@H]2CC[C@@]2(C)[C@H]1CC[C@@]2(O)CCC(=O)O` [potassium-canrenoate], in that order: -4.66%, -2.95%, 2.67%, 3.81% and 0.36%.
Turning to `COc1cc2c(=O)c(-c3ccc(O)cc3)coc2cc1O` [glycitein], the “inhibition” value reads like this: (1 nM) 1.2%; (8.33 nM) -0.34%; (100 nM) -0.96%; (833.33 nM) -2.13%; (10000 nM) -1.58%.
Take `Nc1ncnc2c1ncn2[C@@H]1O[C@H](CO)C[C@H]1O` [cordycepin]: the “inhibition” value was -1.1% (1 nM); 0.92% (8.33 nM); 1.03% (100 nM); -0.81% (833.33 nM); -3.28% (10000 nM).
For `Cn1cc(-c2cnc3ccc4ccc(CS(=O)(=O)NCc5ccccn5)cc4c(=O)c3c2)cn1`, in that order: 1.02%, 0.57%, 1.94%, 3.38% and 1.59%.
The matching figures for `CNC[C@H](O)c1cccc(O)c1` [phenylephrine]: 0.59%, 1.75%, -0.82%, 0.14% and -0.09%.
The matching figures for `C[C@@H](Nc1cc(F)cc(F)c1)c1cc(C(=O)N(C)C)cc2c(=O)cc(N3CCOCC3)oc12`: -3.44%, -2.8%, -5.04%, 1.19% and -4.12%.
Take `O=C(Nc1ccc(Cl)nc1)c1ccc(Cl)cc1`: the “inhibition” value by setting is: (1 nM) 0.45%; (8.33 nM) 1.94%; (100 nM) 2.79%; (833.33 nM) 0.19%; (10000 nM) 0.84%.
The matching figures for `COc1ccc(NC(=O)c2ccc(-c3ccc(-c4noc(C)n4)cc3C)cc2)cc1N1CCN(C)CC1`: 4.92%, 6.46%, 0.49%, -1.73% and 36.7% (active).
Regarding `CN(C)CCN1C(=O)c2cccc3cc(NC(N)=O)cc(c23)C1=O` [unbs-5162], the “inhibition” value is -0.12% (1 nM); 4.76% (8.33 nM); 2.53% (100 nM); 0.4% (833.33 nM); -2.03% (10000 nM).
For `CCCCCCCCCCCCCCCCOc1nc2ccc(C)cc2c(=O)o1` [cetilistat], in that order: 2.2%, 1.36%, -0.06%, 0.62% and 0.91%.
As to `CC(C)c1cc(-c2n[nH]c(=O)n2-c2ccc3c(ccn3C)c2)c(O)cc1O` [ganetespib], the “inhibition” value (1 nM) was -2.33%; the “inhibition” value (8.33 nM) is -3.79%; the “inhibition” value (100 nM) is -1.43%; the “inhibition” value (833.33 nM) was -1.16%; the “inhibition” value (10000 nM) was -7.9%.
For `COC(=O)[C@@]12OC[C@]34[C@H]([C@@H](O)[C@@H]1O)[C@@]1(C)CC(=O)C(O)=C(C)[C@@H]1C[C@H]3OC(=O)[C@H](OC(=O)/C=C(\C)C(C)C)[C@@H]24` [bruceantin], in that order: 1.48%, 1.92%, 26.8% (active), 4.61% and -16.1%.
Regarding `O=C(C1CC1)N1CC[C@@H](Cc2n[nH]c(=O)n2-c2ccc(-c3ccc4occc4c3)cc2)C1`, the “inhibition” value was -1.12% (1 nM); -1.14% (8.33 nM); -1.43% (100 nM); -0.64% (833.33 nM); -4.48% (10000 nM).
The matching figures for `CC(C)[N+](C)(CCOC(=O)C1c2ccccc2Oc2ccccc21)C(C)C` [propantheline]: 0.61%, 0.91%, -0.81%, -1.32% and -0.04%.
The matching figures for `CCn1c(=O)[nH]c2cc(Cl)c(Cl)cc21`: 0.36%, 1.8%, 0.73%, -2.68% and -2.08%.
